Reference: PubChem BioAssay (EPA / NIEHS)
The source made the active and inactive calls. Rule for the calls: active = hit-call score of the fitted dose curve at least 0.9, where 1 is the maximum; inactive = score below 0.9.

Legend:
Conditions in all cases: mRNA level, 48 h; actives raise or lower the signal
[1] = read-out: solute carrier (SLC22A1), SLC22A1 (gene 6580); experiment: LTEA_HepaRG_SLC22A1: Life Technologies and Expression Analysis (LTEA) Assay for solute carrier (SLC22A1) using HepaRG (AID 2283524);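 for AC50: differentiated human HepaRG liver cells in serum-free induction medium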
How it was run: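 qRT-PCR readout (TaqMan, Fluidigm arrays) of SLC22A1 transcript, normalized to three housekeeping genes; bidirectional curve fit relative to 0.5% DMSO vehicle. Differentiated human HepaRG cells, 48 h chemical exposure, top concentration 100 uM, half-log steps, eight points.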

[2] = read-out: Pyruvate Dehydrogenase Kinase 4 (PDK4), PDK4 (gene 5166); experiment: LTEA_HepaRG_PDK4: Life Technologies and Expression Analysis (LTEA) Assay for Pyruvate Dehydrogenase Kinase 4 (PDK4) using HepaRG (AID 2283525)
How it was run: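 HepaRG (human liver line), 48 h chemical exposure, 8-pt half-log CRC top 100 uM, 0.5% DMSO vehicle, duplicates. Readout: TaqMan qRT-PCR of PDK4 mRNA, housekeeping-normalized; gain/loss fit relative to DMSO baseline.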

[3] = read-out: NAD(P)H dehydrogenase [quinone] 1 (NQO1), NQO1 (gene 1728); experiment: LTEA_HepaRG_NQO1: Life Technologies and Expression Analysis (LTEA) Assay for NAD(P)H dehydrogenase [quinone] 1 (NQO1) using HepaRG (AID 2283526)
How it was run: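 qRT-PCR read-out (Fluidigm TaqMan), normalized to three housekeeping genes, after 48 h chemical exposure of HepaRG cells. Concentrations: eight points, top 100 uM, half-log steps, 0.5% DMSO vehicle. Gain or loss of signal fitted relative to DMSO.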

[4] = read-out: Nuclear factor erythroid 2-related factor 2 (Homo sapiens) (UniProt Q16236); experiment: LTEA_HepaRG_NFE2L2: Life Technologies and Expression Analysis (LTEA) Assay for Nuclear factor erythroid 2-related factor 2 (NFE2L2) Transcription Factor using HepaRG (AID 2283527)
How it was run: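 HepaRG, 48 h dosing, 8-pt half-log series from 100 uM in 0.5% DMSO, duplicates. Read-out: NFE2L2 mRNA by qRT-PCR (ACTB/GAPDH/POLR2A normalization). Bidirectional curve fit vs DMSO baseline.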

[5] = read-out: succinate dehydrogenase complex iron sulfur subunit B (SDHB), SDHB (gene 6390); experiment: LTEA_HepaRG_SDHB: Life Technologies and Expression Analysis (LTEA) Assay for succinate dehydrogenase complex iron sulfur subunit B (SDHB) using HepaRG (AID 2283528)
How it was run: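 SDHB transcript level read by TaqMan qRT-PCR, housekeeping-normalised (ACTB, GAPDH, POLR2A), after 48 h chemical treatment of plated HepaRG cells; eight concentrations top 100 uM, half-log steps, 0.5% DMSO, duplicates; fitted both directions against DMSO.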

[6] = read-out: Signal transducer and activator of transcription 3 (Homo sapiens) (UniProt P40763); experiment: LTEA_HepaRG_STAT3: Life Technologies and Expression Analysis (LTEA) Assay for Signal transducer and activator of transcription (STAT3) using HepaRG (AID 2283529)
How it was run: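 HepaRG, 48 h exposure, 8-pt half-log series (top 100 uM), 0.5% DMSO vehicle, duplicates. Readout: STAT3 transcript by Fluidigm qRT-PCR, housekeeping-normalized; bidirectional fit vs DMSO baseline.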

[7] = read-out: solute carrier (SLCO1B1), SLCO1B1 (gene 10599); experiment: LTEA_HepaRG_SLCO1B1: Life Technologies and Expression Analysis (LTEA) Assay for solute carrier (SLCO1B1) using HepaRG (AID 2283530)
How it was run: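 HepaRG, serum-free induction medium, 48 h dosing, 8-pt half-log from 100 uM, 0.5% DMSO vehicle, duplicates. Readout: SLCO1B1 mRNA, qRT-PCR, ACTB/GAPDH/POLR2A normalization; up or down fit vs DMSO.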

[8] = read-out: sulfotransferase 2A1 (SULT2A1), SULT2A1 (gene 6822); experiment: LTEA_HepaRG_SULT2A1: Life Technologies and Expression Analysis (LTEA) Assay for sulfotransferase 2A1 (SULT2A1) using HepaRG (AID 2283531)
How it was run: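 Transcript levels of SULT2A1, quantified by qRT-PCR and normalized to three housekeeping genes, serve as the readout. Human HepaRG cultures receive test chemicals for 48 h at up to 100 uM in half-log steps, with 0.5% DMSO vehicle.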

[9] = read-out: Transforming Growth Factor (TGFA), TGFA (gene 7039); experiment: LTEA_HepaRG_TGFA: Life Technologies and Expression Analysis (LTEA) Assay for Transforming Growth Factor (TGFA) using HepaRG (AID 2283532)
How it was run: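 qRT-PCR read-out of TGFA transcript, normalized to three housekeeping genes, fitted bidirectionally against 0.5% DMSO baseline. Human HepaRG cultures received chemicals for 48 h at eight half-log concentrations, top 100 uM.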

[10] = read-out: Transforming Growth Factor (TGFB1), TGFB1 (gene 7040); experiment: LTEA_HepaRG_TGFB1: Life Technologies and Expression Analysis (LTEA) Assay for Transforming Growth Factor (TGFB1) Transporter using HepaRG (AID 2283533)
How it was run: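 HepaRG, 48 h post-plating, switched to serum-free induction medium; chemicals 100 uM top, half-log, 8 pts, 0.5% DMSO, dup; 48 h exposure; RNA → Fluidigm TaqMan qRT-PCR; norm ACTB/GAPDH/POLR2A; bidirectional fit vs DMSO.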

Measured: AC50

Chain of Nuclear factor erythroid 2-related factor 2 (Homo sapiens) (Q16236 whole entry, looked up): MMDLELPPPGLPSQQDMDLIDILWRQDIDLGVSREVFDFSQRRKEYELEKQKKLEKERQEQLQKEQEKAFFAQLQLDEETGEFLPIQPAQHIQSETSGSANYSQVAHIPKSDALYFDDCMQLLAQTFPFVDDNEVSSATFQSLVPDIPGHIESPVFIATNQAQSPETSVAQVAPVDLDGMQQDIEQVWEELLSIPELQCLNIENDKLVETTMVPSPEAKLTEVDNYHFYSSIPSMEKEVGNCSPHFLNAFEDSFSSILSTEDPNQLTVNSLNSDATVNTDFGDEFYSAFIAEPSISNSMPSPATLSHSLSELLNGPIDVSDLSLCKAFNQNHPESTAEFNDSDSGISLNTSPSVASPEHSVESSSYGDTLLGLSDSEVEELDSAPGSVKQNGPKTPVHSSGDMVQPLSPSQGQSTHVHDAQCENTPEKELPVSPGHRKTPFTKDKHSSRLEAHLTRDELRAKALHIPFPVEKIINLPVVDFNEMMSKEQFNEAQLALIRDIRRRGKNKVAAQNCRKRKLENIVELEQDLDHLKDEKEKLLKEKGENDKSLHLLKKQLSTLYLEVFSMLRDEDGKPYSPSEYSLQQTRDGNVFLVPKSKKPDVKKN
Chain of Signal transducer and activator of transcription 3 (Homo sapiens) (P40763 whole entry, looked up): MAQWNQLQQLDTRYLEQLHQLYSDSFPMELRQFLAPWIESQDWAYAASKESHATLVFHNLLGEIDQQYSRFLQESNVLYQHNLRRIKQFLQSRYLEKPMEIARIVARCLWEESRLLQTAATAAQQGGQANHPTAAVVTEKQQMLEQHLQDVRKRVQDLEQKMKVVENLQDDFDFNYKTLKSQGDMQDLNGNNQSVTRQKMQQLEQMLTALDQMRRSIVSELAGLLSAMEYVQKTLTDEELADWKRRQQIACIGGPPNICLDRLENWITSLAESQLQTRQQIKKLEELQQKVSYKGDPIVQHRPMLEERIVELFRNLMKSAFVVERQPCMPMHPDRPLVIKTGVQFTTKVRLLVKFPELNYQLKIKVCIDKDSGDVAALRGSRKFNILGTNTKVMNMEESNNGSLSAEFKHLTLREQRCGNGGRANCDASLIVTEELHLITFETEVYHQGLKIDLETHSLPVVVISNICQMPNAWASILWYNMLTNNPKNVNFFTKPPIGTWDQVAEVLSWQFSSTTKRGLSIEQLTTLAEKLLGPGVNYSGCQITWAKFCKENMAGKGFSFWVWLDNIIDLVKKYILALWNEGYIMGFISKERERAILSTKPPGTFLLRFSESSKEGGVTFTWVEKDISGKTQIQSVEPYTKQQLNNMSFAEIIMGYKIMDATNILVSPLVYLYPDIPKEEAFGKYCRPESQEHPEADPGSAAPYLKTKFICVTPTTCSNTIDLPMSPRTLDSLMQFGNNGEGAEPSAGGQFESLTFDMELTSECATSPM

CC[C@H](C)C(=O)O[C@H]1C[C@H](O)C=C2C=C[C@H](C)[C@H](CC[C@@H](O)C[C@@H](O)CC(=O)O)[C@H]21
inactive: [1] | [2] | [3] | [4] | [5] | [6] | [7] | [8] | [9] | [10]

CCCCCCOC(=O)CC(CC(=O)OCCCCCC)(OC(=O)CCC)C(=O)OCCCCCC
inactive: [1] | [2] | [3] | [4] | [5] | [6] | [7] | [8] | [9] | [10]

C=CCc1cc(S(=O)(=O)c2ccc(O)c(CC=C)c2)ccc1O
active: [1] 89 µM | [2] 81.1 µM | [7] 85.4 µM | [8] 81.2 µM
inactive: [3] | [4] | [5] | [6] | [9] | [10]

O=C(O)c1cccc(C[C@@H]2COc3ccc(OCc4nc5cc(F)ccc5s4)cc3[C@@H]2O)c1
inactive: [2] | [3] | [4] | [5] | [6] | [8] | [9] | [10]
active: [1] 93.4 µM | [7] 92.3 µM

CCc1ccc(O)c(C(C)(C)C)c1
inactive: [1] | [2] | [3] | [4] | [5] | [6] | [7] | [8] | [9] | [10]

C=CN1CCCC1=O
inactive: [1] | [2] | [3] | [4] | [5] | [6] | [7] | [8] | [9] | [10]

CNC(C)=O
inactive: [1] | [2] | [3] | [4] | [5] | [6] | [7] | [8] | [9] | [10]

CCn1nc(C)c2c1C(=O)NCC(c1ccc(O)cc1)=N2
inactive: [1] | [2] | [3] | [4] | [5] | [6] | [7] | [8] | [9] | [10]

O=S1(=O)CCCO1
inactive: [1] | [2] | [3] | [4] | [5] | [6] | [7] | [8] | [9] | [10]

Cc1ncc([C@@H](CCCCCCc2ccc3c(n2)NCCC3)CC(=O)O)cn1
inactive: [1] | [3] | [4] | [5] | [6] | [7] | [8] | [9] | [10]
active: [2] 0.317 µM

CCCCCCCC/C=C\CCCCCCCC(=O)OC[C@@H](O)[C@H]1OC[C@H](O)[C@H]1O
inactive: [1] | [2] | [3] | [4] | [5] | [6] | [7] | [8] | [9] | [10]

O=c1[nH]cnc2c1ncn2[C@H]1CC[C@@H](CO)O1
inactive: [1] | [2] | [3] | [4] | [5] | [6] | [7] | [8] | [9] | [10]

CC(=O)c1ccccc1
inactive: [1] | [2] | [3] | [4] | [5] | [6] | [7] | [8] | [9] | [10]

CC(C)CCCCCCOC(=O)C1CCCCC1C(=O)OCCCCCCC(C)C (centres undefined)
inactive: [1] | [2] | [3] | [4] | [5] | [6] | [7] | [9] | [10]
active: [8] 9.92 µM

Cc1nccn1-c1ccc(Sc2cccc(C3(C(N)=O)CCOCC3)c2)cc1
active: [1] 11.2 µM | [3] 18.6 µM | [5] 27.4 µM | [6] 1.93 µM | [7] 13.6 µM | [8] 15 µM | [9] 9.24 µM | [10] 24.8 µM
inactive: [2] | [4]

c1ccc2ncccc2c1
active: [4] 50 µM
inactive: [1] | [2] | [3] | [5] | [6] | [7] | [8] | [9] | [10]

OC(Cn1cncn1)(Cn1cncn1)c1ccc(F)cc1F
inactive: [1] | [2] | [3] | [4] | [5] | [6] | [7] | [8] | [9] | [10]

Cn1cc[nH]c1=S
inactive: [1] | [2] | [3] | [4] | [5] | [6] | [7] | [8] | [9] | [10]

O=C(O)c1ccc2c(c1)nc(C(=O)NC1CCN(C3CC3)CC1)n2Cc1cc(-c2ccc(Cl)s2)on1
inactive: [1] | [2] | [3] | [4] | [5] | [6] | [7] | [8] | [9] | [10]

OC[C@H]1O[C@@](CO)(O[C@H]2O[C@H](CO)[C@@H](O)[C@H](O)[C@H]2O)[C@@H](O)[C@@H]1O
inactive: [1] | [2] | [3] | [4] | [5] | [6] | [7] | [8] | [9] | [10]

NC(=O)N1c2ccccc2C=Cc2ccccc21
inactive: [1] | [2] | [3] | [4] | [5] | [6] | [7] | [8] | [9] | [10]

CCCCC(CC)C(=O)OCCOCCOCCOC(=O)C(CC)CCCC (centres undefined)
inactive: [1] | [2] | [3] | [4] | [5] | [6] | [7] | [8] | [9] | [10]

CC1(C)C(=O)N(Cl)C(=O)N1Cl
inactive: [1] | [2] | [3] | [4] | [5] | [6] | [7] | [8] | [9] | [10]

COc1cc2c(c(OC)c1OC)-c1ccc(OC)c(=O)cc1[C@@H](NC(C)=O)CC2
inactive: [4] | [6]
active: [1] 0.105 µM | [2] 0.0626 µM | [3] 0.148 µM | [5] 0.138 µM | [7] 0.136 µM | [8] 0.181 µM | [9] 0.0871 µM | [10] 0.04 µM

COCc1nnc(-c2ccc[n+]([O-])c2)n1-c1c(Cl)c(Cl)cc2[nH]c(=O)c(=O)[nH]c12
inactive: [1] | [2] | [3] | [4] | [5] | [6] | [7] | [8] | [9] | [10]

O=C(O)c1cccc(C(=O)O)c1
inactive: [1] | [2] | [3] | [4] | [5] | [6] | [7] | [8] | [9]

CCCCCCCCCCCCCCCCOS(=O)(=O)O
active: [1] 38.6 µM | [2] 10.8 µM
inactive: [3] | [4] | [5] | [6] | [7] | [8] | [9] | [10]

CC(C)CC(C)O (centres undefined)
inactive: [1] | [2] | [3] | [4] | [5] | [6] | [7] | [8] | [9] | [10]

CCCc1ccccc1
inactive: [1] | [2] | [3] | [4] | [5] | [6] | [7] | [8] | [9] | [10]

CCCCCCCCCC
inactive: [1] | [2] | [3] | [4] | [5] | [6] | [7] | [8] | [9] | [10]

O=C(O)[C@H](O)[C@@H](O)C(=O)O
inactive: [1] | [2] | [3] | [4] | [5] | [6] | [7] | [8] | [9] | [10]

COc1cc(C(C)C)c2c(c1)S(=O)(=O)N(COc1cc(=O)n3cccc(OCCN4CCCCC4)c3n1)C2=O
active: [1] 20.8 µM | [4] 22.8 µM | [7] 21.1 µM | [8] 23.7 µM
inactive: [2] | [3] | [5] | [6] | [9] | [10]

CCCCN1C(=O)[C@@H]([C@H](O)C2CCCCC2)NC(=O)C12CCN(Cc1ccc(Oc3ccc(C(=O)O)cc3)cc1)CC2
inactive: [9]
active: [1] 1.72 µM | [2] 2.61 µM | [3] 4.6 µM | [4] 2 µM | [5] 1.56 µM | [6] 3.21 µM | [7] 1.92 µM | [8] 3.91 µM | [10] 0.34 µM

O=S(=O)(O)c1ccc(N=Nc2c(O)ccc3cc(S(=O)(=O)O)ccc23)cc1
inactive: [1] | [2] | [3] | [4] | [5] | [6] | [7] | [8] | [9] | [10]
